From PubChem
Pf growth 48h – P. falciparum growth inhibition at 48 hours (one generation); 5.9% of 310,000 active; Potency, µM (highest dose often 28.7 µM), for the others: at the top dose activity change, negative = inhibition, hits mostly inhibitors; P. falciparum luciferase growth in erythrocytes, 48 h; AID 504832; note: potency is the fitted concentration of half-maximal effect; % is set by controls: 0 for no effect and ±100 for the full control effect
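Luciferase-expressing parasites in RBCs, 2% Hct / 0.1% parasitemia final; RPMI 1640 + 0.5% Albumax; 37 C, 5% CO2, one generation; luminescence read-out, lower signal = inhibition.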
Pf growth 96h – inhibits malaria parasite growth, 96 h; P. falciparum luciferase reporter growth, 96 h; Potency, µM (doses to about 28.7 µM), for inactives: top-dose activity change, negative = inhibition, most hits filed as inhibitors; 6.9% of 320,000 active; AID 504834; note: potency is the fitted concentration of half-maximal effect; % is set by controls: 0 for no effect and ±100 for the full control effect
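Infected RBCs, 2% Hct / 0.05% parasitemia final; luciferase-reporter P. falciparum; cpd 96 h, 37 C, 5% CO2; luciferase detection reagent; luminescence.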
Cycloheximide cs – counter-screen for Shiga toxin inhibitors: cycloheximide protein synthesis inhibition. 12% of 300,000 active. max response, %. cell reporter, cycloheximide protein synthesis inhibition counterscreen; in the data active = max response mostly above about 13%, no sharp cut-off; inactive = mostly below about 14%; note: read at 38.3 µM for the half of the compounds with a filed dose; 0% is about no effect
Shiga toxin inh – Shiga toxin inhibition. Vero cells, Shiga toxin protein synthesis inhibition reporter. inhibition, % at 38.7 µM. 9.2% of 290,000 active; in the data active = inhibition mostly above about 28%, no sharp cut-off; inactive = mostly below about 43%; note: 0% is about no effect
HCV inhibitor – blocks hepatitis C virus; Huh7.5.1 HCVcc-Cre infection, luciferase reporter, 44 h; Potency, µM (doses to about 41.8 µM), inactives show at the top dose activity change, negative = inhibition, usual class: inhibitors; 3.4% of 340,000 active; AID 651820; note: potency is the fitted concentration of half-maximal effect; % is set by controls: 0 for no effect and ±100 for the full control effect
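1,000 cells/well; 4 h culture; + compound; + HCVcc-Cre (~0.5 moi); 44 h; luciferase substrate, RT 15 min; read 15 sec.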
AMA1 RON2 block – inhibitors of Plasmodium falciparum AMA1-RON2 interaction; 0.2% of 360,000 active; AlphaScreen AMA1-biotinylated RON2 peptide binding; Potency, µM (top dose mostly 58.2 µM), for inactives: at the top dose activity change, negative = inhibition, actives largely listed as inhibitors;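 note: potency is the fitted concentration of half-maximal effect; 0% = vehicle wells and -100% = peptide control; nearly all actives have a fitted effect of over 45% in size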
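AMA1 (3D7) with his tag at 25 nM final met compounds first, then biotinylated RON2 peptide at 25 nM; detection used donor plus acceptor beads, 10 µg/mL apiece, read by AlphaScreen after 30 min at room temperature.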
* marks the source's active call; other numbers are inactive results; i = inactive; ? = inconclusive; . = no result given; [ ] = dose if it differs, or a comment. This is a sample that favours compounds with a hit; in the whole collection about 21% have one here. Unless noted, calls come from the whole dose curve; as a rule, active = well fitted curve in the direction sought with a large enough effect; inconclusive = small, poorly fitted or top-dose-only effect, or another doubt; inactive = no such curve, though single readings can be large; an effect the other way counts as inactive or inconclusive.

SMILES	Pf growth 48h	Pf growth 96h	Cycloheximide cs	Shiga toxin inh	HCV inhibitor	AMA1 RON2 block
COc1cccc(NC(=S)N/N=C2/CCCCc3ccccc32)c1	?	?	42*	55*	?	37%
Cc1ccc(N(CC(=O)NC(C)C)C(=O)CCC(=O)Nc2nccs2)cc1	2%	-30%	-1	-7	3%	0%
O=C(NCc1ccc(F)cc1)C1CCN(S(=O)(=O)c2ccc(Br)s2)CC1	9.3µM*	?	15*	37*	?	2%
COCCNC(=O)c1cc(-c2ccc(Cl)c(Cl)c2)on1	-66%	?	1	13	18%	5%
Cc1nnc(-c2ccccc2)nc1N1CCOCC1	13%	62%	-2	-11	1%	-6%
Cc1cc2c(s1)c1cnn(Cc3ccccc3F)c(=O)c1n2C(C)C	.	.	16	-6	.	.
N/C(Cc1cccs1)=N\OC(=O)COc1ccc(Br)cc1Cl	85%	118%	33*	140*	23%	157%
O=C(CCCSc1ccc(Cl)cc1)Nc1ccccc1O	-13%	13%	27*	31	-6%	-5%
C=CCN1C(=O)NC(=O)/C(=C/c2c(CCN(C)C(=O)c3ccccc3)cc3c(c2OC)OCO3)C1=O	?	-15%	-1	-3	-2%	-1%
O=C1CN(C(=O)c2cccc([N+](=O)[O-])c2)CC(=O)N1	18%	?	-1	.	20%	-2%
CN(C)C(=O)c1cc(-c2ccccc2)no1	49%	50%	22*	53*	-5%	-11%
CCc1ccccc1N(CC(=O)O)S(C)(=O)=O	11%	15µM*	-2	0	21%	0%
Cc1ccc(F)c(C2C3C=CCC(c4cccc(-c5ccc(N(C)C)cc5)c4)C3C(=O)N2Cc2ccccc2)c1 (centres undefined)	2.9µM*	2.9µM*	-1	-6	4%	?
COc1ccc(Br)cc1C1Nc2cccc3cccc(c23)N1	0%	?	30*	.	8%	-14%
COc1ccc(Nc2nc(NCCO)nc(OC)n2)cc1	.	i	2	9	-1%	-4%
Cc1nc2cc(N3CCCCC3)c(NC(=O)c3ccncc3)cc2c(=O)n1Cc1ccc(Cl)cc1	.	?	-2	16	.	.
CC(C)(C)c1ccc(C(=O)N2CCC(=O)N(C(COCc3ccccc3)Cc3ccccc3)CC2)cc1 (centres undefined)	9.3µM*	12µM*	-2	2	?	-4%
CCOC(=O)c1cnc(-c2ccccc2O)nc1Cl	33%	0%	36*	70*	?	-2%
Cc1noc(C)c1COc1ccc(C(=O)N2CCN(c3ccccc3O)CC2)cc1	?	?	.	.	?	8%
COCCNC(=S)N1CCCC(CO)C1 (centres undefined)	2%	39%[5.75 µM]	-2	21	14%	31%
C[C@@]12C(=O)N(c3cccc(Cl)c3)C(=O)N1[C@H](c1ccc(Cl)cc1)[C@@H]1C(=O)N(C3CCCCC3)C(=O)[C@@H]12	?	?	.	.	-21%	18%
O=C(NC(=S)N1CCCc2ccccc21)c1ccc([N+](=O)[O-])cc1	?	7.4µM*	47*	58*	?	-28%
COc1ccc(CC(=O)Nc2nc(-c3ccncc3)cs2)cc1	?	13µM*	5	-13	?	-10%
Cc1ccc(N2CC(C(=O)NCCC3=CCCCC3)CC2=O)cc1 (centres undefined)	12%	83%	.	.	17%	11%
Cc1ccccc1C(=O)N/N=C/c1ccsc1C	232%	82%	81*	125*	19%	27%
SMILES	Pf growth 48h	Pf growth 96h	Cycloheximide cs	Shiga toxin inh	HCV inhibitor	AMA1 RON2 block
CCN(CC)C(=O)C1=C(C)N(Cc2ccccc2)C(=O)C(CC(=O)NCC2CCCCC2)C1 (centres undefined)	.	.	.	.	.	12%
COC(=O)Cn1c(=NC(=O)c2ccc([N+](=O)[O-])s2)sc2cc(Br)ccc21	?	0.83µM*	15*	39	?	.
COc1ccc(C(CNC(=O)c2cccc(N(C)C)c2)N2CCCC2)cc1 (centres undefined)	10µM*	?	1	15	-7%	?
CCC(CC)NC(=O)Nc1ccccc1C(F)(F)F	-5%	20%	-3	7	2%	-17%
Cc1c(C(=O)Nc2ccc(OC(F)(F)F)cc2)sc2nc3n(c(=O)c12)CCC3	-9%	-12%	-5	-3	-18%	6%
COC(=O)CCC(=O)Nc1ccc(S(=O)(=O)N2CCc3ccccc32)cc1	4%	0%	-2	-9	-6%	-1%
COc1ccc(CCN(C)C(=O)c2cc(S(=O)(=O)N3CCCCC3)ccc2Cl)cc1OC	13µM*	?	.	.	?	59%
CCCC(=O)Nc1ccc(S(=O)(=O)N2CCCC2)cc1	24%	.	-5	-21	9%	0%
CCOC(=O)c1cc2sc(C)cc2n1CC(=O)Nc1ccc2c(c1)OCCO2	-9%	0.74µM*	12*	26	?	10%
CCOC(OCC)c1cn(Cc2ccc3c(c2)C(=O)c2ccccc2C3=O)nn1	-11%	?	11	12	.	.
COc1cc(OC)cc(C(=O)NNC(=S)NC2CC2)c1	28%	-18%[5.75 µM]	-3	25	0%	68%
CCOC(=O)/C=C/C(=O)Nc1ccc(S(=O)(=O)N2CCCCCC2)cc1	-9%	12µM*	-2	1	-20%	9%
CC(C)(C)c1nnc(NC(=O)Nc2ccc(Cl)cc2)s1	30%	?	15	29*	-9%	-12%
CCC(C)NC(=O)c1c(N)n(/N=C/c2ccccn2)c2nc3ccccc3nc12 (centres undefined)	-1%	7%	8	10	?	29%
CCOC(=O)c1cnc(C(F)(F)F)nc1Oc1ccccc1	0%	?	1	20	-11%	18%
COc1cc(/C=N/NC(=O)c2cccnc2)cc2c1OCO2	22%	?	2	-7	-2%	-11%
O=C(/C=C\c1ccccc1OC(=O)c1ccccc1F)c1cc2ccccc2o1	87%	-20%	44*	63	?	?
Cn1nc(C(F)(F)F)c(C(=O)Nc2ccc(F)cc2F)c1Sc1ccc(Cl)cc1	?	12µM*	0	-3	-5%	0%
O=C(NNC(=O)c1ccccc1OCc1ccccc1)c1ccccc1F	41%	68%	69*	73*	-26%	35%
CC(C)CC(=O)N1CCN(S(=O)(=O)c2ccc(C3CCCCC3)cc2)CC1	?	5%	.	.	11µM*	-6%
C/C(=N\NC(=O)c1ccc(Br)o1)c1cc2c(cc1NC(=O)CCC(=O)O)OCO2	-4%	-13%	19*	34*	9%	48%
O=C(C[n+]1cc(-c2ccccc2)n2c1CCC2)OCc1ccccc1	3%	?	2	-9	17%	-1%
COc1ccc(-c2cc(-c3cc(C)ccc3O)[nH]n2)cc1	?	?	49*	80*	3.5µM*	53%
Cc1ccc(Cc2c(-c3ccc(Br)cc3)nc3cc(C)ccn23)cc1	.	.	.	.	.	-20%
CCc1ccc(-c2ccc3nnc(SC)n3n2)cc1	5%	16%	22*	17	0%	6%
CC(OC(=O)c1ccc(-n2cnnn2)cc1)C(=O)Nc1ccc(F)c(F)c1F (centres undefined)	-12%	-10%	.	.	5%	-11%
O=C(Nc1ccc2ccccc2c1)C(c1ccc(C(F)(F)F)cc1)n1c(=O)c(-c2cc3ccccc3[nH]2)nc2ccccc21 (centres undefined)	.	.	.	.	.	12%
CCCc1ccc2oc(C(=O)N(C)Cc3nccs3)c(C)c2c1	-18%	?	56*	117*	-29%	18%
CCN(CC)C(=O)CSc1nc2cc3c(cc2c(=O)n1CCCCCC(=O)NCc1ccc(OC)cc1)OCO3	?	-5%	11	-20	?	-17%
